Laboratory results as given in PubChem BioAssay AID588742 (Southern Research Specialized Biocontainment Screening …, 2011).
The campaign covered roughly 1,800 compounds. About 410 (23%) were called active. These entries were drawn from the full list. Results with a measured potency or affinity are listed apart. A number with no mark means an inactive call. How the calls were made is not given here.

Experiment: Vero cell cytotoxicity, cytotoxicity control for flavivirus capping enzyme inhibitors (AID 588742)
Details: Vero cells viability, cytotoxicity counter-screen; series mostly up to 40 µM; viability: at the top concentration

Compound | viability [%]
COc1c(OC(C)=O)ccc(/C=N\NC(=O)c2ccc(Br)cc2)c1[N+](=O)[O-] | 92.1
O=C(O/N=C1\CCCCC1c1ccc([N+](=O)[O-])cc1[N+](=O)[O-])c1c(F)cccc1F (stereo not given) | 98.9
O=C(O)c1cc(/C=C/C(=O)c2cc(F)ccc2O)c2c(c1)COCO2 | 95
Cc1cc(S(=O)(=O)ON2C(=O)c3ccccc3C2=O)ccc1F | 105
Cc1cc(N2C(=O)C(O)=C(C(=O)c3ccco3)C2c2cccc(Oc3ccccc3)c2)no1 (stereo not given) | 95.3
CCCCC1=CC2=CC(=O)C(C)(OC(=O)CC)C(=O)C2=CN1Cc1ccc(OC)cc1 (stereo not given) | 101
O=C1C=CC2=C3c4cc(O)c(O)cc4CC3(O)COC2=C1O (stereo not given) | 93.7
CCOC(=O)C1(C)/C(=N/Nc2cccc(Cl)c2)C(=O)C(=O)N1c1ccccc1 (stereo not given) | 99.2
N=C1/C(=C\c2ccc(OC(=O)c3ccc(F)cc3)cc2)C(=O)N=C2SC(N3CCOCC3)=NN12 | 85.6
O=C(CCN1C(=O)/C(=C/c2ccccc2Cl)SC1=S)Nc1ccccc1C(=O)O | 103
O=C(O)CCCCCN1C(=O)C(O)=C(C(=O)/C=C/c2ccccc2)C1c1ccccc1[N+](=O)[O-] (stereo not given) | 103
O=C(N/N=C/C(Cl)=C/c1ccc([N+](=O)[O-])cc1)C(=O)Nc1ccccc1C(=O)O | 90.8
Oc1cc(-n2cccn2)c(O)cc1-n1cccn1 | 106
CC(=O)Nc1ccc(NC(=O)CC2Nc3cccc4cccc(c34)NC2=O)cc1 (stereo not given) | 92.3
COc1ccc(C2C=C(c3ccc(F)cc3)NC(=S)N2)cc1OC (stereo not given) | 95.2
COC(=O)CCC(=O)OC1(C)C(=O)C2=CN(c3ccccc3)C(c3ccc(OC)cc3)=CC2=C(Br)C1=O (stereo not given) | 111
O=c1[nH]c(/C=C/c2ccc(Cl)cc2Cl)c([N+](=O)[O-])c(=O)[nH]1 | 105
CC1CCc2c(sc(N)c2C(N)=O)C1 (stereo not given) | 100
O=c1cccccc1NCc1ccccc1 | 104
NC(=S)NNc1cccc2cccnc12 | 86.7
Oc1ccc(NCc2ccc(OCc3ccccc3)cc2)cc1 | 102
CN(C(=S)Nc1cccnc1)c1ccc(O)cc1 | 108
CCOc1ccc(Nc2ccc(N)c(S(=O)(=O)O)c2)cc1 | 104
O=C1C=C(Nc2ccccc2C(=O)O)c2ccccc2C1=O | 93.8
CCC(C)c1ccc(NC(=O)Nc2cccnc2)cc1 (stereo not given) | 92.2

Compound | viability [%]
C#CCOc1c(/C=C\c2nc(O)c([N+](=O)[O-])c(=O)[nH]2)cc(Br)cc1OC | 99.6
COC(=O)c1ccc(NC(=O)CCc2nnc3ccc(NCc4ccco4)nn23)cc1 | 88.7
COc1ccc(OC)c(/C=C/c2c([N+](=O)[O-])c(=O)n(C)c(=O)n2C)c1 | 100
CC1(OC(=O)CCc2ccccc2)C(=O)C=C2C=C(c3ccc(C#N)cc3)N(C3CCCC3)C=C2C1=O (stereo not given) | 107
O=C1/C(=C\c2ccc(-c3ccccc3[N+](=O)[O-])o2)C(c2ccccc2)=NN1c1ccccc1 | 86.9
CCn1c(CSc2nnc3ccccn23)nc2cc(C(=O)O)ccc21 | 97.8
O=C(O)C1=CC[C@@H](c2ccc(Cl)cc2)N(S(=O)(=O)c2ccc(Cl)cc2)[C@H]1c1cccc(Cl)c1 | 87.2
COc1ccccc1CNC(=S)Nc1ccc(S(N)(=O)=O)cc1 | 92.7
Cc1ccc(Nc2ccc(N)cc2S(=O)(=O)O)cc1 | 85
Cc1ccc(C)c(S(=O)(=O)ON2C(=O)c3ccccc3C2=O)c1 | 109
CCOC(=O)c1c(-c2cccc(C)c2)csc1NC(=O)C1CC=CCC1C(=O)O (stereo not given) | 108
Cc1ccc(C(=O)Nc2ccccc2C(=O)O)cc1S(=O)(=O)Nc1ccc(Br)cc1 | 101
COC(=O)c1ccc(N2NC(=O)/C(=C/c3ccc(-c4ccc(Cl)c(C(=O)O)c4)o3)C2=O)cc1 | 93.8
CC1(OC(=O)C2CCCC2)C(=O)C=C2C=C(c3ccsc3)N(CCc3ccccn3)C=C2C1=O (stereo not given) | 97.4
CSc1nsc2nc(=O)c(/C=C3\C=Nc4ccccc43)c(N)n12 | 89.2
CC1=NN(Cc2ccccc2)C(=O)C1C(c1ccc(Cl)cc1)C(C#N)C#N (stereo not given) | 82.8
Cc1ccc(F)c(NC(=O)/C(C#N)=C(\O)c2ccc(C(C)(C)C)cc2)c1 | 94.3
Cc1ccc(NC(=O)c2cccc(C(=O)Nc3ccc(C)cc3C(=O)O)c2)c(C(=O)O)c1 | 95.8
Cn1c(=O)c2[nH]c(-c3ccccc3)c(O)c2n(C)c1=O | 105
O=C(O)COc1ccc(/C=C/C(=O)c2ccc(C3CCCCC3)cc2)cc1 | 90.6
O=C(O)c1ccc2c(c1)C(=O)N(c1ccc(/C=C/C(=O)c3ccccc3)cc1)C2=O | 110
C#CCOc1c(Br)cc(/C=C2/C(=O)ON=C2C)cc1OC | 92.8
CC(C(=O)Nc1ccc(O)cc1C(=O)O)N1C(=O)/C(=C\c2cccs2)SC1=S (stereo not given) | 95.8
O=C1CC2CCCN2C=C1I (stereo not given) | 94.8
c1cc2c(cc1CNc1ccc(N3CCOCC3)cc1)OCO2 | 101

Compound | viability [%]
Cc1ccc(-c2cc(C(=O)O)c3cc(Br)ccc3n2)o1 | 92.2
Cc1ccnc(NCc2ccccc2O)c1 | 101
O=C1C(Cl)=C(N2CCCC2)C(=O)N1c1ccccc1F | 104
Cc1ccc(N2C(=O)C(Cl)=C(N3CCN(C)CC3)C2=O)c(C)c1 | 102
CN1CCN(C2=C(Cl)C(=O)N(c3ccc(Cl)c(Cl)c3)C2=O)CC1 | 106
O=C1C(Cl)=C(N2CCCCC2)C(=O)N1c1ccccc1 | 94.3
CCCCNC(=O)c1ccc2nc(-c3ccco3)c(-c3ccco3)nc2c1 | 96
CC1=NN(c2ccc(C)c(C)c2)C(=O)C1C(c1cccc(O)c1)C1C(=O)N(c2ccc(C)c(C)c2)N=C1C (stereo not given) | 102
CCCCC1=CC2=C(c3ccco3)C(=O)C(C)(OC(=O)c3ccc(OC)cc3)C(=O)C2=CN1C(CO)CO (stereo not given) | 98.4
C=CCOc1ccc(C(c2c(O)nc(SC)[nH]c2=O)c2c(O)nc(SC)[nH]c2=O)cc1 | 107
CC(=O)N1c2ccc(S(=O)(=O)N(C)CC(=O)Nc3ccccc3C)cc2CC1C (stereo not given) | 108
O=C(CN1C(=O)/C(=C2/SC(=S)N(CCS(=O)(=O)O)C2=O)c2ccccc21)Nc1cccc(Br)c1 | 103
O=C(O)c1ccccc1NS(=O)(=O)c1ccc(NNC(=S)Nc2ccc(OC(F)F)cc2)c([N+](=O)[O-])c1 | 86.5
C=CCNc1nc(Nc2ccc([N+](=O)[O-])cc2)nc(OC)n1 | 94
O=C(Nc1ccc(Cl)cc1C(=O)O)c1ccc2c(c1)C(=O)N(Cc1ccco1)C2=O | 103
C#CCOc1ccccc1/C=C1/C(=O)ON=C1C | 93.1
COc1ccc(-c2csc(NC(=O)c3ccccc3Br)c2C(=O)O)cc1 | 94.8
Cc1ccc(/C=N/NC(=O)c2nnn(-c3nonc3N)c2CSc2ccccc2)s1 | 101
CCC(=O)OC1(C)C(=O)C2=COC(c3ccc(OC)cc3)=CC2=C(Br)C1=O (stereo not given) | 91.3
CCc1ccc(Nc2ccc(C(=O)O)cc2[N+](=O)[O-])cc1 | 107
O=C(Nc1cc(S(=O)(=O)N2CCOCC2)ccc1O)c1ccc2c(c1)S(=O)(=O)c1ccccc1C2=O | 95.9
O=S(=O)(Nn1c(O)c(C=C2N=c3ccccc3=N2)sc1=S)c1ccccc1 | 90.8
O=C1ON=C(c2ccc([N+](=O)[O-])cc2)/C1=C/c1ccccc1O | 103
O=C(NCc1ccccc1)c1sc(=S)n2c1[nH]c(=O)c1ccccc12 | 98.5
Nc1scc2c(C(=O)O)nn(-c3ccccc3)c(=O)c12 | 103

Compound | viability [%]
CCOC(=O)c1sc(N2C(=O)C(O)=C(C(=O)c3ccco3)C2c2ccc([N+](=O)[O-])cc2)nc1C (stereo not given) | 97.5
Cc1cc(O)c(C(C)C)cc1N=Cc1ccccc1O | 91.1
O=C1C(Cl)=C(N2CCN(Cc3ccccc3)CC2)C(=O)N1c1ccccc1 | 96.7
CC(=O)Oc1oc(-c2ccccc2)nc1C=Nc1ccccc1 | 93
COc1cc(C(=O)Nc2scc(-c3ccc(Br)cc3)c2C(=O)O)cc(OC)c1OC | 92
Cc1ccc(SCc2[nH]nc3c2C(c2ccco2)C(C#N)=C(N)O3)cc1 (stereo not given) | 97
Nc1cccc2c1C(=O)N(C(=O)/C=C/c1cccc(F)c1)C2=O | 102
Cc1cc(O)c(C(C)C)cc1N=Cc1cc([N+](=O)[O-])ccc1O | 105
O=[N+]([O-])c1ccc(O)c(C=Nc2ccc3c(c2)OCO3)c1 | 83.4
CC[N+]1(CC)CC2CCC(C)(C1)C2(C)C (stereo not given) | 103
CCCn1c(C)cc(-c2csc(N)n2)c1C | 93.8
O=[N+]([O-])c1ccc(O)c(Nc2c([N+](=O)[O-])ccc3nonc23)c1 | 90.6
O=C(O)c1cccc(Nc2cc(Cl)c3nonc3c2[N+](=O)[O-])c1 | 99.5
O=C(O)c1cc(Nc2cc(Cl)c3nonc3c2[N+](=O)[O-])ccc1O | 106
O=[N+]([O-])c1c(Nc2ccccc2O)cc(Cl)c2nonc12 | 85.5
O=C(O)c1ccc(Nc2cc(Cl)c3nonc3c2[N+](=O)[O-])cc1 | 96.6
Cc1ccc(/C=N/c2sc3c(c2C#N)CCC3)s1 | 99.6
COc1cc(C2C(C#N)=C(N)N(c3cccnc3)C3=C2C(=O)CCC3)ccc1O (stereo not given) | 101
CCCCCc1c2c(cc(O)c1C(=O)O)OC(=O)c1cc(C(=O)CCCC)c(OC)cc1O2 | 103
COC(=O)Cc1ccc(NC(=S)Nc2ccc(N3CCOCC3)cc2)cc1 | 103
COc1cc(/C=C2/C(=O)NN(c3cccc(C)c3)C2=O)ccc1OC(=O)c1ccco1 | 99.3
CCC(C)NC(=O)c1ccc(N2CCC3(CC2)OCCO3)c([N+](=O)[O-])c1 (stereo not given) | 95.6
CC(C)NC(=O)Cn1cc(S(=O)(=O)N2CCCC2)c(S(=O)(=O)N2CCCC2)c1 | 96.5
CC(=O)Nc1ccc(C2=NNC(=NCC3CCCO3)SC2)cc1 (stereo not given) | 102
O=C(O)CN1C(=O)/C(=C\c2cc(Br)ccc2OCc2ccc([N+](=O)[O-])cc2)SC1=S | 96.9
